Screening results deposited in PubChem by National Center for Advancing Translational Sciences (NCATS).
CHX counter – Cycloheximide Counterscreen for Small Molecule Inhibitors of Shiga Toxin. max response, %. cell reporter, cycloheximide protein synthesis inhibition counterscreen. AID 2314, 2010. hit rate 12% among 300,000; in the data active means max response mostly above about 13%, no sharp cut-off; inactive means mostly below about 14%; further: read at 38.3 µM for the half of the compounds with a filed dose; 0% is about no effect
NS1 function inh – qHTS Assay for Inhibitors of Influenza NS1 Protein Function. hit rate 0.4% among 270,000. Potency, µM (top dose mostly 46.1 µM), without a hit: top-dose activity, positive = more growth. AID 2326, 2010; calls by dose curve; further: potency means the concentration at half of the fitted maximal effect; actives are rising curves; nearly all actives have a fitted effect of over 50% in size
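Read-out: OD600 growth recovery of NS1-expressing budding yeast. Cells grown overnight at 30C in -URA glucose medium, washed, resuspended and diluted 1:100 in 2% galactose assay medium, pH 6.0. Same strain lacking NS1 served as positive control.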
Pf growth 96h – Primary qHTS for delayed death inhibitors of the malarial parasite plastid, 96 hour incubation. Potency, µM (doses to about 28.7 µM), inactives show at the highest dose activity change, negative = inhibition, hits mostly inhibitors. hit rate 6.9% among 320,000. P. falciparum luciferase reporter growth, 96 h; further: potency means the concentration at half of the fitted maximal effect; on the % scale 0 is the no-effect control and ±100 the full control effect
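Two-generation exposure (96 h) targets delayed-death phenotype. Reporter parasites carrying integrated firefly luciferase, in red cells at 2% hematocrit and 0.05% parasitemia final, kept at 37 C, 5% CO2; luminescence loss indicates inhibition.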
Pf growth 48h – Primary qHTS for delayed death inhibitors of the malarial parasite plastid, 48 hour incubation; P. falciparum luciferase growth in erythrocytes, 48 h; Potency, µM (highest dose often 28.7 µM), without a hit: at the highest dose activity change, negative = inhibition, hits mostly inhibitors; hit rate 5.9% among 310,000; further: potency means the concentration at half of the fitted maximal effect; on the % scale 0 is the no-effect control and ±100 the full control effect
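First compound was added to culture medium, then infected red cells at 0.1% parasitemia and 2% hematocrit (final). After incubation at 37 C under 5% CO2, luciferase detection reagent was dispensed and light output recorded.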
SARS PLpro yeast – qHTS of Yeast-based Assay for SARS-CoV PLP. hit rate 0.19% among 330,000. Potency, µM (top dose mostly 32.9 µM), for inactives: at the top dose activity, positive = growth rescue, hits mostly activators. S. cerevisiae expressing SARS-CoV PLpro, growth rescue; calls by dose curve; further: potency means the concentration at half of the fitted maximal effect; 0% is about no effect; nearly all actives have a fitted effect of over 55% in size
Shiga toxin inh – A qHTS for Small Molecule Inhibitors of Shiga Toxin | Vero cells, Shiga toxin protein synthesis inhibition reporter | inhibition, % at 38.7 µM | hit rate 9.2% among 290,000; in the data active means inhibition mostly above about 28%, no sharp cut-off; inactive means mostly below about 43%; further: 0% is about no effect
Starred values were filed as active, the others as inactive; ? = inconclusive; . = not tested or not shown. In the library only some 21% were active in any assay of this set; here they are far more common. Unless noted, the call rests on the fitted dose curve; in most records, active means well fitted inhibition curve with a large enough effect; inconclusive means small, poorly fitted or top-dose-only effect, or another doubt; inactive means no such curve, though single readings can be large or run the other way.

SMILES	CHX counter	NS1 function inh	Pf growth 96h	Pf growth 48h	SARS PLpro yeast	Shiga toxin inh
O=C(Cn1c(=O)c2cccn2c2ccccc21)NCCc1ccc(Cl)cc1	0	2%	10µM*	27%	4%	2
COCCn1c(=NC(=O)/C=C/c2ccccc2)sc2cc(NC(C)=O)ccc21	-2	-4%	2.6µM*	?	15%	-8
CC(C)(C)CN1CCNC(=O)C1CC(=O)NCCc1ccccc1F (stereo unspecified)	3	-1%	2%	-14%	0%	26
COc1ccc2c(c1)c(=O)oc1cc(OCC(=O)N3CCc4ccccc4C3)ccc12	-2	15%	.	-14%	2%	-23
Cn1c(N)c(C(=O)COC(=O)CCCOc2ccc(Cl)cc2Cl)c(=O)n(C)c1=O	-2	9%	23%	0%	-1%	-6
COCCN(C(=O)Cc1coc2cc(C)c(C)cc12)c1c(N)n(Cc2ccccc2)c(=O)[nH]c1=O	.	.	-3%	-24%	-1%	.
C=CCOc1c(Cl)cc(CNCCCN2CCOCC2)cc1OC	-2	11%	?	-11%	1%	-9
CCN(CC)S(=O)(=O)c1ccc(N2CCCCC2)c(NC(=O)/C=C/c2ccc(OC)c(OC)c2)c1	0	?	10µM*	9.3µM*	-5%	17
CCCCS(=O)(=O)N1CCC(C(=O)Oc2ccc(Cl)cc2)CC1	-3	-7%	0%	4%	-6%	-2
O=C1c2ccccc2C(=O)N1CCCCN1CCN(CCCCN2C(=O)c3ccccc3C2=O)CC1	.	4%	.	.	.	.
COc1ccccc1NC(=O)c1ccc(N)cc1	16*	-6%	-16%	.	6%	60*
O=C(CCCN1C(=O)/C(=C/c2ccccc2Cl)SC1=S)NNC(=O)c1cccnc1	-3	4%	?	9.3µM*	-1%	-12
Clc1ccccc1-c1nnc2sc(CCc3ccccc3)nn12	7	-87%	.	13µM*	?	29
Cc1ncc([N+](=O)[O-])n1CC(=O)N/N=C/c1ccc(F)cc1	0	.	?	1%	2%	-11
O=C(Nc1nc(-c2ccc(-c3ccccc3)cc2)cs1)c1cc([N+](=O)[O-])ccc1N1CCOCC1	-4	11%	19%	0%	0%	30
O=C(CN1C(=O)NC2(CCCc3ccccc32)C1=O)c1ccc(Br)cc1 (stereo unspecified)	.	.	?	?	4%	.
Cc1ccc(C)c(NC(=O)CSc2nnc(CNC(=O)c3ccco3)n2C)c1	16	6%	2.1µM*	28%	4%	-2
CC(C)c1nc(C#N)c(NCCCn2ccnc2)o1	5	4%	.	15%	-2%	-16
Cc1ccc(NC(=O)CSc2nnc(-c3cccs3)o2)cc1S(=O)(=O)N(C)C	27*	2%	14%	59%	1%	117*
CCN(C(=O)CSc1nnc(C)n1-c1cccc(C)c1)C1CCS(=O)(=O)C1 (stereo unspecified)	.	.	-23%	-27%	3%	.
CC(=O)n1nc(-c2ccco2)nc1SCc1ccccc1	19*	-34%	?	23%	-45%	36
CC(C)c1cc(C(=O)N/N=C/c2cccnc2)n[nH]1	17*	-4%	33%	19%	-3%	27
CCN(C(=O)CSc1nnc(Cn2nnc3ccccc32)o1)c1nc(C)cs1	-4	7%	9.3µM*	-2%	0%	-4
Nn1c(-c2ccccn2)nnc1-c1ccccn1	32*	-17%	?	-5%	-11%	57*
O=C(COC(=O)COc1ccccc1Cc1ccccc1)Nc1cccnc1Cl	-4	-46%	28%	9%	?	6
O=C(O)c1nnn(-c2cccc(C(F)(F)F)c2)c1-c1ccccc1	0	-3%	?	11%	2%	-5
COc1ccc2oc(=Nc3ccc(C(=O)O)cc3)c(C(=O)NCc3ccco3)cc2c1	7	.	?	266%	0%	23
CCCn1c(SCC(=O)N2CCN(S(=O)(=O)c3ccc(Cl)cc3)CC2)n[nH]c1=O	2	-4%	?	10µM*	1%	-8
